From the supplement of paper PMC4466140

Legend:
Test in all cases: SPOT peptide array binding signal intensity (averaged, normalized) (arbitrary units (background-subtracted, floor 0; scale differs between SH3 domains)); higher = stronger binding of the SH3 domain to the peptide
AgAbp1 = molecular target: AgAbp1
Method: (§1)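 GST-tagged SH3 domains from S. cerevisiae (Sc), A. gossypii (Ag), C. albicans (Ca) and S. pombe (Sp) were incubated at 10 ug/ml overnight at 4 C on cellulose SPOT membranes carrying 292 synthetic 15-mer peptides mined from the S. cerevisiae proteome (cysteines replaced by serines). Binding was detected with anti-GST antibody, HRP secondary and chemiluminescence, quantified with Genespotter, and reported as normalized spot intensities averaged over biological replicates.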

AgBbc1 = molecular target: AgBbc1
Method: as §1

AgBem1-D1 = molecular target: AgBem1-D1
Method: as §1

AgBzz1-D1 = molecular target: AgBzz1-D1
Method: as §1

AgBzz1-D2 = molecular target: AgBzz1-D2
Method: as §1

AgCyk3 = molecular target: AgCyk3
Method: as §1

AgFus1 = molecular target: AgFus1
Method: as §1

AgHof1 = molecular target: AgHof1
Method: as §1

AgHse1 = molecular target: AgHse1
Method: as §1

AgLsb1 = molecular target: AgLsb1
Method: as §1

AgLsb4 = molecular target: AgLsb4
Method: as §1

AgMyo5 = molecular target: AgMyo5
Method: as §1

AgNbp2 = molecular target: AgNbp2
Method: as §1

AgRvs167 = molecular target: AgRvs167
Method: as §1

AgSho1 = molecular target: AgSho1
Method: as §1

AgSla1-D1-D2 = molecular target: AgSla1-D1-D2
Method: as §1

AgSla1-D3 = molecular target: AgSla1-D3
Method: as §1

CaAbp1-D1 = molecular target: CaAbp1-D1
Method: as §1

CaAbp1-D2 = molecular target: CaAbp1-D2
Method: as §1

CaBbc1 = molecular target: CaBbc1
Method: as §1

CaBem1-D1 = molecular target: CaBem1-D1
Method: as §1

CaBzz1-D1 = molecular target: CaBzz1-D1
Method: as §1

CaBzz1-D2 = molecular target: CaBzz1-D2
Method: as §1

CaCyk3 = molecular target: CaCyk3
Method: as §1

CaFus1 = molecular target: CaFus1
Method: as §1

CaHof1 = molecular target: CaHof1
Method: as §1

CaHse1 = molecular target: CaHse1
Method: as §1

CaLsb1 = molecular target: CaLsb1
Method: as §1

CaLsb4 = molecular target: CaLsb4
Method: as §1

CaMyo5 = molecular target: CaMyo5
Method: as §1

CaNbp2 = molecular target: CaNbp2
Method: as §1

CaRvs167 = molecular target: CaRvs167
Method: as §1

CaRvs167-3 = molecular target: CaRvs167-3
Method: as §1

CaSho1 = molecular target: CaSho1
Method: as §1

CaSla1-D1-D2 = molecular target: CaSla1-D1-D2
Method: as §1

CaSla1-D3 = molecular target: CaSla1-D3
Method: as §1

ScAbp1 = molecular target: ScAbp1
Method: as §1

ScBbc1 = molecular target: ScBbc1
Method: as §1

ScBem1-D1 = molecular target: ScBem1-D1
Method: as §1

ScBzz1-D1 = molecular target: ScBzz1-D1
Method: as §1

ScBzz1-D2 = molecular target: ScBzz1-D2
Method: as §1

ScCyk3 = molecular target: ScCyk3
Method: as §1

ScFus1 = molecular target: ScFus1
Method: as §1

ScHof1 = molecular target: ScHof1
Method: as §1

ScHse1 = molecular target: ScHse1
Method: as §1

ScLsb1 = molecular target: ScLsb1
Method: as §1

ScLsb2 = molecular target: ScLsb2
Method: as §1

ScLsb3 = molecular target: ScLsb3
Method: as §1

ScLsb4 = molecular target: ScLsb4
Method: as §1

ScMyo3 = molecular target: ScMyo3
Method: as §1

ScMyo5 = molecular target: ScMyo5
Method: as §1

ScNbp2 = molecular target: ScNbp2
Method: as §1

ScPex13 = molecular target: ScPex13
Method: as §1

ScRvs167 = molecular target: ScRvs167
Method: as §1

ScSho1 = molecular target: ScSho1
Method: as §1

ScSla1-D1-D2 = molecular target: ScSla1-D1-D2
Method: as §1

ScSla1-D3 = molecular target: ScSla1-D3
Method: as §1

SpAbp1-D1 = molecular target: SpAbp1-D1
Method: as §1

SpBbc1 = molecular target: SpBbc1
Method: as §1

SpBzz1-D1 = molecular target: SpBzz1-D1
Method: as §1

SpBzz1-D2 = molecular target: SpBzz1-D2
Method: as §1

SpCyk3 = molecular target: SpCyk3
Method: as §1

SpHof1 = molecular target: SpHof1
Method: as §1

SpHof1-2 = molecular target: SpHof1-2
Method: as §1

SpHof1-3 = molecular target: SpHof1-3
Method: as §1

SpHse1 = molecular target: SpHse1
Method: as §1

SpLsb1 = molecular target: SpLsb1
Method: as §1

SpLsb4 = molecular target: SpLsb4
Method: as §1

SpMyo1 = molecular target: SpMyo1
Method: as §1

SpNbp2 = molecular target: SpNbp2
Method: as §1

SpPex13 = molecular target: SpPex13
Method: as §1

SpRvs167 = molecular target: SpRvs167
Method: as §1

SpSla1-D1-D2 = molecular target: SpSla1-D1-D2
Method: as §1

SpSla1-D3 = molecular target: SpSla1-D3
Method: as §1

Binder: KLSRGRYGLPLSSRP
- SPOT peptide array binding signal intensity (AgAbp1): 34
- SPOT peptide array binding signal intensity (AgBbc1): 30
- SPOT peptide array binding signal intensity (AgBem1-D1): 37
- SPOT peptide array binding signal intensity (AgBzz1-D1): 59
- SPOT peptide array binding signal intensity (AgBzz1-D2): 55.5
- SPOT peptide array binding signal intensity (AgCyk3): 7.5
- SPOT peptide array binding signal intensity (AgFus1): 65
- SPOT peptide array binding signal intensity (AgHof1): 20.5
- SPOT peptide array binding signal intensity (AgHse1): 187
- SPOT peptide array binding signal intensity (AgLsb1): 63
- SPOT peptide array binding signal intensity (AgLsb4): 29
- SPOT peptide array binding signal intensity (AgMyo5): ≤ 0
- SPOT peptide array binding signal intensity (AgNbp2): 39
- SPOT peptide array binding signal intensity (AgRvs167): 4.33
- SPOT peptide array binding signal intensity (AgSho1): 6
- SPOT peptide array binding signal intensity (AgSla1-D1-D2): 41
- SPOT peptide array binding signal intensity (AgSla1-D3): 3.75
- SPOT peptide array binding signal intensity (CaAbp1-D1): 380
- SPOT peptide array binding signal intensity (CaAbp1-D2): 273
- SPOT peptide array binding signal intensity (CaBbc1): 101
- SPOT peptide array binding signal intensity (CaBem1-D1): 19
- SPOT peptide array binding signal intensity (CaBzz1-D1): 146
- SPOT peptide array binding signal intensity (CaBzz1-D2): 100
- SPOT peptide array binding signal intensity (CaCyk3): 6.5
- SPOT peptide array binding signal intensity (CaFus1): 86
- SPOT peptide array binding signal intensity (CaHof1): 0.5
- SPOT peptide array binding signal intensity (CaHse1): 2
- SPOT peptide array binding signal intensity (CaLsb1): 1.5
- SPOT peptide array binding signal intensity (CaLsb4): 37
- SPOT peptide array binding signal intensity (CaMyo5): 2
- SPOT peptide array binding signal intensity (CaNbp2): 110
- SPOT peptide array binding signal intensity (CaRvs167): 6.5
- SPOT peptide array binding signal intensity (CaRvs167-3): 13.5
- SPOT peptide array binding signal intensity (CaSho1): 59.5
- SPOT peptide array binding signal intensity (CaSla1-D1-D2): ≤ 0
- SPOT peptide array binding signal intensity (CaSla1-D3): 0.25
- SPOT peptide array binding signal intensity (ScAbp1): 24
- SPOT peptide array binding signal intensity (ScBbc1): 8.5
- SPOT peptide array binding signal intensity (ScBem1-D1): 14
- SPOT peptide array binding signal intensity (ScBzz1-D1): 21
- SPOT peptide array binding signal intensity (ScBzz1-D2): 20
- SPOT peptide array binding signal intensity (ScCyk3): 59
- SPOT peptide array binding signal intensity (ScFus1): 102
- SPOT peptide array binding signal intensity (ScHof1): ≤ 0
- SPOT peptide array binding signal intensity (ScHse1): 754
- SPOT peptide array binding signal intensity (ScLsb1): 89
- SPOT peptide array binding signal intensity (ScLsb2): 7
- SPOT peptide array binding signal intensity (ScLsb3): 16
- SPOT peptide array binding signal intensity (ScLsb4): 15
- SPOT peptide array binding signal intensity (ScMyo3): 6
- SPOT peptide array binding signal intensity (ScMyo5): 8.5
- SPOT peptide array binding signal intensity (ScNbp2): 86.5
- SPOT peptide array binding signal intensity (ScPex13): 7.25
- SPOT peptide array binding signal intensity (ScRvs167): 12.8
- SPOT peptide array binding signal intensity (ScSho1): 112
- SPOT peptide array binding signal intensity (ScSla1-D1-D2): 91.5
- SPOT peptide array binding signal intensity (ScSla1-D3): 2
- SPOT peptide array binding signal intensity (SpAbp1-D1): 146
- SPOT peptide array binding signal intensity (SpBbc1): 2
- SPOT peptide array binding signal intensity (SpBzz1-D1): 163
- SPOT peptide array binding signal intensity (SpBzz1-D2): ≤ 0
- SPOT peptide array binding signal intensity (SpCyk3): 6.5
- SPOT peptide array binding signal intensity (SpHof1): 88.8
- SPOT peptide array binding signal intensity (SpHof1-2): 10.5
- SPOT peptide array binding signal intensity (SpHof1-3): 326
- SPOT peptide array binding signal intensity (SpHse1): 150
- SPOT peptide array binding signal intensity (SpLsb1): 110
- SPOT peptide array binding signal intensity (SpLsb4): 48.5
- SPOT peptide array binding signal intensity (SpMyo1): 2
- SPOT peptide array binding signal intensity (SpNbp2): 38
- SPOT peptide array binding signal intensity (SpPex13): 1
- SPOT peptide array binding signal intensity (SpRvs167): 4.33
- SPOT peptide array binding signal intensity (SpSla1-D1-D2): ≤ 0
- SPOT peptide array binding signal intensity (SpSla1-D3): ≤ 0
